Results on 7 molecules are retold here after PubChem BioAssay (EPA / NIEHS).

The target in test [1] is Transcription factor E2F1 (Homo sapiens) (UniProt Q01094). Nature of the test: ATG_E2F_CIS: Attagene CIS-FACTORIAL HepG2 Assay for human E2F Transcription Factor 1 (AID 2282935). The conditions noted are these: HepG2 Attagene cis-reporter, E2F reporter RNA transcripts; actives raise or lower the signal. Summed up:
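Multiplexed cis-reporter assay: HepG2, transient transfection, 24 h dosing, mRNA quantitation by labeled RT-PCR and CE.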

A short description of test [2]: ATG_E_Box_CIS: Attagene CIS-FACTORIAL HepG2 Assay for human Enhancer Box (E-box) (AID 2282936). Particulars: HepG2 E-box cis-reporter transcription, actives raise or lower the signal. Summed up:
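Multiplexed CIS reporter system in transiently transfected HepG2 cells measures native transcription factor activity. Reporter RNA after 24 h exposure is profiled by RT-PCR-capillary electrophoresis.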

The nature of test [3]: ATG_M_61_CIS: Attagene CIS-FACTORIAL HepG2 Assay for M61 Transcription Factor (Internal Marker) (AID 2282937). Particulars: HepG2 Attagene CIS-FACTORIAL M61 internal marker reporter; actives raise or lower the signal. Summed up:
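Readout is reporter mRNA by RT-PCR, fluorescent primer extension and capillary electrophoresis, with gain or loss fitted relative to DMSO. Transfected HepG2 cells carrying endogenous-TF-driven cis reporters were exposed to chemicals for 24 hours.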

A short description of test [4]: ATG_EGR_CIS: Attagene CIS-FACTORIAL HepG2 Assay for human Early Growth Response 1 (EGR1) (AID 2282938). The conditions noted are these: HepG2 Attagene CIS-FACTORIAL EGR reporter mRNA; actives raise or lower the signal. Summed up: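 After 24 h compound exposure, RNA from reporter-transfected HepG2 cells was reverse-transcribed, PCR-amplified, fluorescently labelled and resolved by capillary electrophoresis. EGR1 reporter transcript changes, up or down, were fitted against DMSO, reflecting endogenous transcription-factor activity.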

Test [5] in a line: ATG_M_19_CIS: Attagene CIS-FACTORIAL HepG2 Assay for M19 Transcription Factor (Internal Marker) (AID 2282939). The conditions noted are these: HepG2 Attagene CIS-FACTORIAL M19 internal marker reporter; actives raise or lower the signal. Summed up:
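Readout: fluorescent reporter-transcript fragments by capillary electrophoresis after RT-PCR. Human HepG2 liver cells carried transfected MRTU constructs reporting endogenous transcription-factor activity; exposure 24 h. Gain or loss of signal fitted relative to DMSO.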

The nature of test [6]: ATG_ERE_CIS: Attagene CIS-FACTORIAL HepG2 Assay for Estrogen Response Element (ERE) (AID 2282940). Particulars: HepG2 ERE cis-reporter, Attagene RNA transcript; actives raise or lower the signal. In short, it runs like this:
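Readout: reporter mRNA induction by RT-PCR, FAM-labelled primer extension, HpaI digestion and capillary electrophoresis, 24 h after dosing transfected HepG2 cells. Endogenous transcription factors act on cis-element-regulated reporters. Gain or loss fitted against DMSO.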

Test [7] in a line: ATG_Ets_CIS: Attagene CIS-FACTORIAL HepG2 Assay for human Erythroblast Transformation Specific (ETS) (AID 2282941). Particulars: HepG2 ETS cis-reporter transcription, actives raise or lower the signal. In short, it runs like this: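 HepG2 cells transiently transfected with cis-promoter reporter transcription units were dosed for 24 h; reporter mRNA was measured by RT-PCR, 6-FAM primer extension, HpaI digestion and capillary electrophoresis, with bidirectional fitting against DMSO baseline.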

The target in test [8] is Hepatocyte nuclear factor 3-beta (Homo sapiens) (UniProt Q9Y261). The experiment in a line: ATG_FoxA2_CIS: Attagene CIS-FACTORIAL HepG2 Assay for human Forkhead box A2 (FOXA2) (AID 2282942). Particulars: HepG2 cis-reporter transcription factor activity, 24 h; actives raise or lower the signal. In short, it runs like this: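 Endogenous transcription factor activity is captured via cis-element-driven reporter transcripts in transfected HepG2. Total RNA taken at 24 h post-dosing; labelled RT-PCR products resolved by capillary electrophoresis. Gain or loss fitted versus DMSO.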

Test [9] is described as follows: ATG_FoxO_CIS: Attagene CIS-FACTORIAL HepG2 Assay for human Forkhead box O (FoxO) (AID 2282943). Particulars: HepG2 Attagene cis-reporter, FoxO element, mRNA; actives raise or lower the signal. In short, it runs like this: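 Values reflect reporter mRNA induction or loss in HepG2 cells 24 h post-dosing, fitted bidirectionally with DMSO as negative control and baseline. Detection used RT-PCR and fluorescence capillary electrophoresis.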

Test [10] can be described thus: ATG_GATA_CIS: Attagene CIS-FACTORIAL HepG2 Assay for human GATA Binding Protein (AID 2282944). Particulars: HepG2 GATA cis-element reporter, Attagene multiplex mRNA; actives raise or lower the signal. In short, it runs like this:
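Read-out: fluorescent reporter mRNA fragments resolved by capillary electrophoresis after RT-PCR. Human liver HepG2 cells carried transiently transfected cis-regulated reporter constructs; chemicals incubated 24 h; gain or loss of signal fitted relative to DMSO.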

Test [11] can be described thus: ATG_GLI_CIS: Attagene CIS-FACTORIAL HepG2 Assay for human Zinc Finger Protein GLI1 (AID 2282945). Particulars: HepG2, Attagene cis-factorial reporter mRNA, GLI element; actives raise or lower the signal. In short, it runs like this:
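HepG2 cells transiently transfected with cis-promoter multiplexed reporter units report endogenous transcription factor activity. After 24 h chemical exposure, reporter mRNA was quantified by RT-PCR, 6-FAM labelling, HpaI digestion and capillary electrophoresis, with bidirectional fitting against DMSO.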

Test [12] has as its target Bile acid receptor (Homo sapiens) (UniProt Q96RI1). The experiment in a line: ATG_IR1_CIS: Attagene CIS-FACTORIAL HepG2 Assay for human Nuclear Receptor Subfamily 1 Group H Member 4 (NR1H4), IR1 submotif (AID 2282946). Particulars: IR1 reporter transcription, actives raise or lower the signal. Summed up:
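Transient MRTU transfection, HepG2; 24 h dosing; RNA → RT-PCR → 6-FAM primer extension → HpaI digest → capillary electrophoresis fluorescence. Gain/loss of signal fitted relative to DMSO.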

Test [13] is described as follows: ATG_ISRE_CIS: Attagene CIS-FACTORIAL HepG2 Assay for human Interferon Regulatory Factor 1 (IRF1) binding to an Interferon-Stimulated Response Element (ISRE) (AID 2282948). Particulars: HepG2 ISRE cis-reporter (Attagene), mRNA transcription readout; actives raise or lower the signal. In short, it runs like this: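 HepG2 cells transiently transfected with multiplexed cis-promoter reporter units; after 24 h compound exposure, reporter mRNA quantified by RT-PCR, FAM labelling, HpaI digestion and capillary electrophoresis. Bidirectional fit versus DMSO baseline.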

Test [14] is described as follows: ATG_M_32_CIS: Attagene CIS-FACTORIAL HepG2 Assay for M32 Transcription Factor (Internal Marker) (AID 2282949).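 Also: background control marker of the multiplexed CIS panel rather than a real target.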 The conditions noted are these: HepG2 Attagene cis-factorial M32 reporter, mRNA; actives raise or lower the signal. Summed up: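 Fluorescent capillary electrophoresis peaks of HpaI-digested, FAM-labelled RT-PCR reporter products give the signal. Source: transiently transfected human liver HepG2 cells, 24 h after chemical dosing; bidirectional fitting against DMSO.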

A short description of test [15]: ATG_M_06_CIS: Attagene CIS-FACTORIAL HepG2 Assay for M06 Transcription Factor (Internal Marker) (AID 2282950). Particulars: HepG2 Attagene CIS-FACTORIAL M06 internal marker reporter; actives raise or lower the signal. In short, it runs like this:
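Terse: HepG2, transient MRTU transfection (FuGene 6), 24 h dosing; total RNA, oligo(dT) RT, PCR, FAM label, HpaI cut, capillary electrophoresis; bidirectional fit vs DMSO baseline; background-control endpoint.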

Test [16] concerns the target Hypoxia-inducible factor 1-alpha (Homo sapiens) (UniProt Q16665). Nature of the test: ATG_HIF1a_CIS: Attagene CIS-FACTORIAL HepG2 Assay for human Hypoxia Inducible Factor 1 (HIF1A) (AID 2282951). Particulars: HepG2 Attagene cis-factorial HIF1a reporter transcription; actives raise or lower the signal. In short, it runs like this:
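Activity is fitted in both directions relative to DMSO. Reporter transcripts are read by RT-PCR, fluorescent primer extension and capillary electrophoresis after 24 h chemical treatment. The cells are HepG2 carrying transiently transfected cis-element-driven reporter units responding to endogenous factors.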

In test [17] the target is Hepatocyte nuclear factor 6 (Homo sapiens) (UniProt Q9UBC0). Nature of the test: ATG_HNF6_CIS: Attagene CIS-FACTORIAL HepG2 Assay for human Hepatocyte Nuclear Factor 6 (HNF6) (AID 2282952). The conditions noted are these: HepG2 Attagene cis-factorial HNF6 reporter transcription; actives raise or lower the signal. Summed up: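 Reporter mRNA induction or loss in HepG2 after 24 h exposure; transient cis-MRTU transfection; fragments quantified by capillary electrophoresis; bidirectional analysis, DMSO as negative control.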

Test [18] addresses Heat shock factor protein 1 (Homo sapiens) (UniProt Q00613). The experiment in a line: ATG_HSE_CIS: Attagene CIS-FACTORIAL HepG2 Assay for human Heat Shock Transcription Factor 1 (HSE) (AID 2282953). The conditions noted are these: HepG2 HSE cis-reporter, Attagene RNA transcription; actives raise or lower the signal. Summed up:
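Read-out: fluorescence of reporter-specific RT-PCR fragments separated by capillary electrophoresis. HepG2 carrying transfected cis-element reporter units; 24 h dosing; activity fitted in both directions relative to DMSO baseline.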

Test [19] can be described thus: ATG_MRE_CIS: Attagene CIS-FACTORIAL HepG2 Assay for human Metal Responsive Element (MRE) (AID 2282954). The conditions noted are these: HepG2 MRE cis-reporter transcription, Attagene multiplex; actives raise or lower the signal. Summed up: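 Step one: transfect HepG2 with cis-regulated reporter units. Step two: dose 24 h. Step three: isolate RNA, RT-PCR, 6-FAM label, HpaI digest, capillary electrophoresis. Fit bidirectionally to DMSO.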

Test [20] in a line: ATG_GRE_CIS: Attagene CIS-FACTORIAL HepG2 Assay for human Glucocorticoid Response Elements (GRE) (AID 2282947). The conditions noted are these: HepG2 GRE cis-reporter, Attagene multiplex mRNA; actives raise or lower the signal. In short, it runs like this: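 Following 24 h chemical exposure of transiently transfected HepG2 cells, total RNA was reverse-transcribed and reporter cDNA amplified, fluorescently labelled and sized by capillary electrophoresis. Signal gain or loss was fitted relative to DMSO vehicle.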

Active and inactive are the calls of the source. The calls were made as follows: active = hit-call score of the fitted dose curve at least 0.9, where 1 is the maximum; inactive = score below 0.9.

What is called AC50 is the concentration giving half of the maximal activity seen.

Transcription factor E2F1 (Homo sapiens), sequence (Q01094 whole entry, looked up): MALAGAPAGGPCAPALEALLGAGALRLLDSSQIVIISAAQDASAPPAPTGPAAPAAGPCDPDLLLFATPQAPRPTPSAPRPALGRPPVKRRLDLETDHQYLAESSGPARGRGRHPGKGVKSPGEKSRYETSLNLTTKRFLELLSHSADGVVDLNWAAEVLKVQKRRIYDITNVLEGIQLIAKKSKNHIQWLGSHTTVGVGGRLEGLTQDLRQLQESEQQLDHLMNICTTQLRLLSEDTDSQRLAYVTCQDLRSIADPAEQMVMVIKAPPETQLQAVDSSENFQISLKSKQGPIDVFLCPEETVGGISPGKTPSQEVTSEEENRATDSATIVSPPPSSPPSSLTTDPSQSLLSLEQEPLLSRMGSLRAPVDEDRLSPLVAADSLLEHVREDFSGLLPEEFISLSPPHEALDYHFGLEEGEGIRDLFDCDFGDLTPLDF
Bile acid receptor (Homo sapiens), sequence (Q96RI1 whole entry, looked up): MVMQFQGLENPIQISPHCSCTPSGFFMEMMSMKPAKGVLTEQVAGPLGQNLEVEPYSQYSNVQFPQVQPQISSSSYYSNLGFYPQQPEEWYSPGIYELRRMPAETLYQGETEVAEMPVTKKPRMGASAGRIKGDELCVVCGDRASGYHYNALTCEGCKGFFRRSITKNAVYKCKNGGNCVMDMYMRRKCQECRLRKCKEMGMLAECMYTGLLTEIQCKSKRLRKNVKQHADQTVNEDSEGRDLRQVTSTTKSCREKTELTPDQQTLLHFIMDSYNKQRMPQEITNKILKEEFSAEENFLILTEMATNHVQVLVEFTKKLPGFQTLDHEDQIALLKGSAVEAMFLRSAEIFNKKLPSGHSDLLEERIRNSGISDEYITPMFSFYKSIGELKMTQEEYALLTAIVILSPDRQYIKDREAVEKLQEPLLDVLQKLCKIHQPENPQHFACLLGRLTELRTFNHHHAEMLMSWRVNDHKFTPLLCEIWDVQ
Hypoxia-inducible factor 1-alpha (Homo sapiens), sequence (Q16665 whole entry, looked up): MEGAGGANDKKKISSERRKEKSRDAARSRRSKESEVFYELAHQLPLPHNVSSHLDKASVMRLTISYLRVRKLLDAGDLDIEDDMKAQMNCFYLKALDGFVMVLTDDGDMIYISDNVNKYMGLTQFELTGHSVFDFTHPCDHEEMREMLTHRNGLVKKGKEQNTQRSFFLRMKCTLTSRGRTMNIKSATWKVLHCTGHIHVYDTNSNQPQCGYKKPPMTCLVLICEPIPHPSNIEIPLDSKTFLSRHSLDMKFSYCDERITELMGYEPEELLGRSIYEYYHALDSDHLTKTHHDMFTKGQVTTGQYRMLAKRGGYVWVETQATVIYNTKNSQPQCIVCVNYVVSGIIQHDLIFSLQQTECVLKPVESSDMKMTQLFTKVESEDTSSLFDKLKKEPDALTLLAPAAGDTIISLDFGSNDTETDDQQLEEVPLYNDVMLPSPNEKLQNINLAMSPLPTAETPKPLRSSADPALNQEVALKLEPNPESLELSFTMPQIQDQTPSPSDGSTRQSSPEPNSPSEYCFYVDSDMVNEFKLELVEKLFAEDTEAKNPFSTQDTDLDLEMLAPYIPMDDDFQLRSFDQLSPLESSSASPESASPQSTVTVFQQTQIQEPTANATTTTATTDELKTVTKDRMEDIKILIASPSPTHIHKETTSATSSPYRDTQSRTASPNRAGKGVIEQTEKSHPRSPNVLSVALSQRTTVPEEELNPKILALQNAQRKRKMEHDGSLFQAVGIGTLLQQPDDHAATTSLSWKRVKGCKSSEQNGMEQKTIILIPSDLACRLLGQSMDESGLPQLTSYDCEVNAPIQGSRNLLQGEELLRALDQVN
Hepatocyte nuclear factor 6 (Homo sapiens), sequence (Q9UBC0 whole entry, looked up, the tested form may be a part): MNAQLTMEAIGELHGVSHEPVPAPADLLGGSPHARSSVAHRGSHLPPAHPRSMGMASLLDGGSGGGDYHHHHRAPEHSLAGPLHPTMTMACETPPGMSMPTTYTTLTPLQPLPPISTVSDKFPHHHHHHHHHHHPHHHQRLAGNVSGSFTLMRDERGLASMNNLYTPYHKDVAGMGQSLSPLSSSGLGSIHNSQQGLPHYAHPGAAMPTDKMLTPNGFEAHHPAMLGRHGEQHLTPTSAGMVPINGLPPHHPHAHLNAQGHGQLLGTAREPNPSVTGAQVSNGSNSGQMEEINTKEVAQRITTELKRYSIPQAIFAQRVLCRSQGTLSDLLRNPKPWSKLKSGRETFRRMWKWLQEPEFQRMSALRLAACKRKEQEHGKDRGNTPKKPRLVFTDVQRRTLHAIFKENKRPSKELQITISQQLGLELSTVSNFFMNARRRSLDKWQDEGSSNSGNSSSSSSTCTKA
Heat shock factor protein 1 (Homo sapiens), sequence (Q00613 whole entry, looked up, the tested form may be a part): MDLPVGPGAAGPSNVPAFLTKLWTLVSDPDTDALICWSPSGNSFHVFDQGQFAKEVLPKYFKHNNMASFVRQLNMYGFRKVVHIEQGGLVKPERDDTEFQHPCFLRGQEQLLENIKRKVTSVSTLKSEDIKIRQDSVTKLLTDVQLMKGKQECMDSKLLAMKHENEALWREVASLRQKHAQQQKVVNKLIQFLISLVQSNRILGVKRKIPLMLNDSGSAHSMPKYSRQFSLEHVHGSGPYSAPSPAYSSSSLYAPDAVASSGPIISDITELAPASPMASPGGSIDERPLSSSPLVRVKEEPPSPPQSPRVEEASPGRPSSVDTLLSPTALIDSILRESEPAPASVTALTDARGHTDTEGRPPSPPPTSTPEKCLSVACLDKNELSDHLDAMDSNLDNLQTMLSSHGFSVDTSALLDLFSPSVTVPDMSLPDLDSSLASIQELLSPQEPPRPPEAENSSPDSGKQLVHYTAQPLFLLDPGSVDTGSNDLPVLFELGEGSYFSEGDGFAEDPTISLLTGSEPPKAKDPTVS
Hepatocyte nuclear factor 3-beta (Homo sapiens), sequence (Q9Y261 whole entry, looked up): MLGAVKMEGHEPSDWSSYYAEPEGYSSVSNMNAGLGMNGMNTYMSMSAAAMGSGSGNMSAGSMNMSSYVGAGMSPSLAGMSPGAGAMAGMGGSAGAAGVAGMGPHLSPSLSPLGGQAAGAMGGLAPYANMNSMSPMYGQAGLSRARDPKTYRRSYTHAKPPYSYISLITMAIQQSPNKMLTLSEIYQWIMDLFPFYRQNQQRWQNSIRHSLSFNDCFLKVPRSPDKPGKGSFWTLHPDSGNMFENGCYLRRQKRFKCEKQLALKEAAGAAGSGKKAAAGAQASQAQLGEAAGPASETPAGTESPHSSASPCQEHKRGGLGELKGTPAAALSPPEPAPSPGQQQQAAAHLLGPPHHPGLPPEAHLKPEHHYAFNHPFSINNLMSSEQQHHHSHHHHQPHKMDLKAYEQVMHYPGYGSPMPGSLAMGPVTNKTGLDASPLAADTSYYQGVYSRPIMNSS

Take `COCCOCCOC`: the result in test [1], in test [2], in test [3], in test [4], in [5] and in [6] was inactive. The call in test [7], in test [8], in [9], in [10], in test [11] and in [12] was inactive. In addition, the result in [13], in [14], in test [15], in [16], in test [17] and in [18] was inactive. Also, the outcome in [19] was inactive.

Regarding `Cc1ccc(C(C)C)c(O)c1`, the outcome in test [1], in test [2], in [3], in test [4], in [5] and in [6] was inactive. Also, the molecule was called inactive in [7], in test [8], in test [9], in [10], in test [11] and in test [20]. The molecule was called inactive in [13], in [14], in test [15], in test [16], in test [17] and in test [18]. In addition, the call in test [19] was inactive.

For the molecule `CCCCc1ccc2c(n1)[C@@H](c1ccc(OC)cc1C[C@H](C)C(=O)O)[C@H](C(=O)O)[C@H]2c1ccc2c(c1)OCO2`, the call in test [1], in test [2], in test [3], in test [4], in [5] and in [7] was inactive. Further, the outcome in test [8], in test [9], in [10], in test [11], in [12] and in test [20] was inactive. For the same molecule, the molecule was called inactive in test [13], in test [14], in [15], in test [16], in [17] and in test [18]. Moreover, in [19], the call was inactive.

Turning to `Cc1ccc(N(C)C)cc1`, the molecule was classed as inactive in [1], in [2], in test [3], in [4], in test [5] and in test [6]. Also, the outcome in [7], in [8], in test [9], in [10], in test [11] and in [20] was inactive. The result in [13], in [14], in [15], in test [16], in test [17] and in test [19] was inactive.

As for `Cc1cc(=O)[nH]c(=S)[nH]1`, the call in test [1], in test [2], in [3], in [4], in [6] and in [7] was inactive. Further, the molecule was classed as inactive in [8], in test [9], in test [10], in test [11], in test [12] and in test [20]. Also, the molecule was called inactive in [13], in test [14], in test [15], in test [16], in test [17] and in test [18]. For the same molecule, in [19], the result was inactive.

`CCCCCCCCCCCCCO`: the call in test [1], in [3], in test [4], in [5], in test [7] and in test [8] was inactive. Further, the call in test [9], in test [10], in [11], in test [20], in [13] and in test [15] was inactive. Moreover, the outcome in test [17], in test [18] and in [19] was inactive. Also, the figures for the AC50 in test [2], in [14] and in test [16] were 21.8 µM (active), 34.3 µM (active) and 8.99 µM (active), respectively.

`NCC1(Cc2noc(=O)[nH]2)CCCCC1`: the outcome in [1], in test [2], in test [3], in [4], in test [5] and in test [6] was inactive. Besides, the outcome in [7], in [8], in test [9], in [10], in test [11] and in test [13] was inactive. Besides, the result in test [14], in test [15], in [16], in test [17], in test [18] and in test [19] was inactive.
